ALR inh – inhibitors of human sulfhydryl oxidase ALR; purified ALR, DTT oxidation, H2O2 HRP-luminol luminescence; inhibition, % (no concentration beside the values); 290,000 compounds, 3.8% hits;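 active = mean replicate inhibition above about 79%, with every replicate also reaching it, limit read from the data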
SUMO Mot1 rescue – SUMOylation pathway inhibition by Mot1-301 growth rescue | S. cerevisiae Mot1-301 growth rescue, ATP luminescence, 38.5C; percent above DMSO median, 100 means doubled | growth rescue, % at 18.8 µM | 320,000 compounds, 1% hits | AID 2716;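 active = every valid replicate shows activation above 250% relative to neutral control wells; inactive = the rest, any valid replicate at or below 250%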
Bfl-1 A1 inh – inhibitors of the anti-apoptotic protein A1, read as caspase activation; MEF A1-2A-BIM cells, Caspase-Glo 3/7 luminescence, 3 h; percent of clofoctol response, vehicle zero; caspase activation, % (concentration not given with the values); 330,000 compounds, 0.066% hits; AID 2462;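 active = over half of replicate activation scores above 10%, or exactly half above 10 with the replicate mean above 10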
VLA-4 inh – inhibition in a human VLA-4 binding assay; 330,000 compounds, 0.2% hits; AID 2557; P13612; VLA-4 expressing cells, ligand binding flow cytometry; inhibition, % (about 7 µM as worked out from the volumes in the protocol); in the data active = inhibition above about 50%
Target sequence (P13612 whole entry, looked up): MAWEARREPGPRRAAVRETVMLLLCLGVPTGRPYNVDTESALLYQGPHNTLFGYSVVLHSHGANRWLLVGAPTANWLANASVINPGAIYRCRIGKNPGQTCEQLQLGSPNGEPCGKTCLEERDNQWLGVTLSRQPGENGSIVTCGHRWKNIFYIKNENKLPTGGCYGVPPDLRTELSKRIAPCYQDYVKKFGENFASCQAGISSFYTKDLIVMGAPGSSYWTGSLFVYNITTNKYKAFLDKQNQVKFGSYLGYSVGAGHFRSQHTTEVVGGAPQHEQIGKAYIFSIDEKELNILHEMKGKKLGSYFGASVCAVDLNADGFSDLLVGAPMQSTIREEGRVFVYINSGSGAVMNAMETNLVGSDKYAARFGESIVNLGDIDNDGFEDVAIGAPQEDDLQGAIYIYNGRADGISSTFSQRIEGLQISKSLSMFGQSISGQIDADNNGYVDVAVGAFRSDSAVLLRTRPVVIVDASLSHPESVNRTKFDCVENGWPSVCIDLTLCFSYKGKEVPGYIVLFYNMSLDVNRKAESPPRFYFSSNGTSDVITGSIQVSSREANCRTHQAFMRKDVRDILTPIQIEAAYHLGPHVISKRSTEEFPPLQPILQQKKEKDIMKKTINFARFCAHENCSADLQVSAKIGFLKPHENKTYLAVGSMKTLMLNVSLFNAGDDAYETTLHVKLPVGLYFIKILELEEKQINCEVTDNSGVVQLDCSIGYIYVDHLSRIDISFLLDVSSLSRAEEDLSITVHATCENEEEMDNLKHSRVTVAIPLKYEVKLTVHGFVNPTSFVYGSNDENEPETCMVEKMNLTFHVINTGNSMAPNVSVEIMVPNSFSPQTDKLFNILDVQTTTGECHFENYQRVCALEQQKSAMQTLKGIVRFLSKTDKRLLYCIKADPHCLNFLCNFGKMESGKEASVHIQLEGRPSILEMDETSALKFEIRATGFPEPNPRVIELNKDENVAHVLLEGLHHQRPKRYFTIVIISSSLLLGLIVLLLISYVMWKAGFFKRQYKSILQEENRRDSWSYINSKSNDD
Efflux pump mplx – blocks antifungal efflux pumps in multiplex yeast assay | S. cerevisiae Candida pump triplex, Nile Red efflux | inhibition, % at 10 µM | 330,000 compounds, 0.44% hits;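 active = plate passing quality check with inhibition over a set limit, or well fluorescence over plate mean plus 4 SD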;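 also: Nile Red retained in pooled yeast measured as flow cytometry median fluorescence; higher means more Nile Red kept so more efflux inhibition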
AHR act – activators of human aryl hydrocarbon receptor. activation, % at 5 µM. AHR-responsive luciferase reporter cells, luminescence. 320,000 compounds, 2.5% hits. P35869; in the data active = activation above about 47%
Yeast cmpd fluor – counter-screen for efflux pump inhibitors: compound fluorescence. S. cerevisiae AD/pABC3, flow cytometry. shares compounds with Efflux pump mplx. fluorescence ratio to DMSO, % at 10 µM. AID 588517. 1,700 compounds, 4% hits;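 active = fluorescence ratio to DMSO above its plate's cutoff, the plate mean ratio plus 5 SD, cut at about 210% in these data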;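 also: unstained yeast with no Nile Red so the signal is compound autofluorescence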
Mdr1 pump inh – inhibitors of Candida albicans Mdr1 efflux pump. shares compounds with Efflux pump mplx. S. cerevisiae AD/CaMDR1, Nile Red efflux, flow cytometry. inhibition, % at 10 µM. 1,700 compounds, 1% hits. AID 588518; in the data active = inhibition above about 26%;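 also: higher means more Nile Red retained so more efflux inhibition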
Cdr2 pump inh – blocks the Candida albicans Cdr2 efflux pump in yeast. shares compounds with Efflux pump mplx. S. cerevisiae AD/CaCDR2, Nile Red retention, flow cytometry. Nile Red retention ratio vs DMSO, % at 10 µM. 1,700 compounds, 4% hits; in the data active = Nile Red retention ratio vs DMSO above about 190%;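 also: higher ratio means more blocking of Cdr2 efflux of the dye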
CaCdr1 efflux inh – blocks the Candida albicans Cdr1 efflux pump in yeast; shares compounds with Efflux pump mplx; S. cerevisiae AD/CaCDR1, Nile Red efflux, flow cytometry; inhibition, % at 10 µM; 1,700 compounds, 1% hits; AID 588522;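 active = inhibition above the screen-wide mean plus twice its standard deviation, cut at about 32% in these data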
A number is an active result; ! = not confirmed by another sample. Shown are actives, neighbours in structure and some others; about 7.2% of the full set was active somewhere.

What do the screens show for `Cn1c(O)c(C(=N)COc2ccccc2)c(=O)n(C)c1=O`?
ALR inh: inactive; SUMO Mot1 rescue: inactive; Bfl-1 A1 inh: inactive; VLA-4 inh: inactive; Efflux pump mplx: inactive; AHR act: inactive

How did C/C(=N\N1CCCCCC1)c1c(O)n(-c2ccccc2)c(=O)[nH]c1=O do in these assays?
ALR inh: inactive; SUMO Mot1 rescue: inactive; Bfl-1 A1 inh: inactive; VLA-4 inh: inactive; Efflux pump mplx: inactive; AHR act: inactive

How did O=C1NC(=O)C(CCc2ccncc2)(CCc2ccncc2)C(=O)N1C1CCCCC1 do in these assays?
ALR inh: inactive; SUMO Mot1 rescue: inactive; Bfl-1 A1 inh: inactive; VLA-4 inh: inactive; Efflux pump mplx: 1.0; AHR act: inactive; Yeast cmpd fluor: inactive; Mdr1 pump inh: inactive; Cdr2 pump inh: inactive; CaCdr1 efflux inh: inactive

Results for CC(C)Oc1cc(-n2c(=S)[nH]c3ccccc3c2=O)c(Cl)cc1Cl ?
SUMO Mot1 rescue: inactive; Bfl-1 A1 inh: inactive; VLA-4 inh: inactive; Efflux pump mplx: inactive; AHR act: inactive

What do the screens show for `COc1ccc(C2=NCC(=O)N(CC(=O)NCc3ccco3)c3sc4c(c32)CCCC4)cc1`?
ALR inh: inactive; SUMO Mot1 rescue: inactive; Bfl-1 A1 inh: inactive; VLA-4 inh: inactive; Efflux pump mplx: 0.8; AHR act: inactive; Yeast cmpd fluor: inactive; Mdr1 pump inh: inactive; Cdr2 pump inh: inactive; CaCdr1 efflux inh: inactive

What do the screens show for `Nc1c(Br)cc([N+](=O)[O-])cc1[N+](=O)[O-]`?
ALR inh: inactive; SUMO Mot1 rescue: inactive; Bfl-1 A1 inh: inactive; VLA-4 inh: inactive; Efflux pump mplx: inactive; AHR act: inactive

Results for CCCCOC(=O)c1ccccc1C(=O)OCc1ccccc1 ?
ALR inh: inactive; SUMO Mot1 rescue: inactive; Bfl-1 A1 inh: inactive; VLA-4 inh: inactive; Efflux pump mplx: inactive; AHR act: inactive

How did C/C(=N\N1CCCCC1)c1c(O)[nH]c(=O)[nH]c1=O do in these assays?
ALR inh: inactive; SUMO Mot1 rescue: inactive; Bfl-1 A1 inh: inactive; VLA-4 inh: inactive; Efflux pump mplx: 16; AHR act: inactive; Yeast cmpd fluor: inactive; Mdr1 pump inh: inactive; Cdr2 pump inh: inactive; CaCdr1 efflux inh: inactive

Results for O=c1[nH]c(=O)n(Cc2ccccc2)c(O)c1/C=C1\C=Nc2ccccc21 ?
Bfl-1 A1 inh: inactive; VLA-4 inh: inactive; Efflux pump mplx: inactive; AHR act: inactive

How did COc1ccc(NC(=O)N2CCC3(CC2)OCCO3)cc1OC do in these assays?
ALR inh: inactive; SUMO Mot1 rescue: inactive; Bfl-1 A1 inh: inactive; VLA-4 inh: inactive; Efflux pump mplx: 11; AHR act: inactive; Yeast cmpd fluor: inactive; Mdr1 pump inh: inactive; Cdr2 pump inh: inactive; CaCdr1 efflux inh: inactive

How did COc1ccc(CC(C)Nc2cccc(F)c2)cc1 (stereo not drawn) do in these assays?
ALR inh: inactive; SUMO Mot1 rescue: inactive; Bfl-1 A1 inh: inactive; VLA-4 inh: inactive; Efflux pump mplx: inactive; AHR act: inactive

How did O=c1ccc2c(O)c3ccoc3cc2o1 do in these assays?
VLA-4 inh: inactive; Efflux pump mplx: inactive; AHR act: inactive

What do the screens show for `O=c1[nH]c(=O)n(CC2CCCO2)c(O)c1/C=C1\C=Nc2ccccc21` (stereo not drawn)?
ALR inh: inactive; SUMO Mot1 rescue: inactive; Bfl-1 A1 inh: inactive; VLA-4 inh: inactive; Efflux pump mplx: 2.6!; AHR act: inactive; Yeast cmpd fluor: inactive; Mdr1 pump inh: inactive; Cdr2 pump inh: inactive; CaCdr1 efflux inh: inactive

Results for CC(C)N1C(=O)NC(=O)C2(Cc3cc([N+](=O)[O-])ccc3N(C)C2c2ccccc2)C1=O (stereo not drawn) ?
SUMO Mot1 rescue: inactive; Bfl-1 A1 inh: inactive; VLA-4 inh: inactive; Efflux pump mplx: inactive; AHR act: inactive

What do the screens show for `CCN(CC)C(=O)c1ccc(NC(=O)COc2ccc([N+](=O)[O-])cc2Cl)cc1`?
ALR inh: inactive; SUMO Mot1 rescue: inactive; Bfl-1 A1 inh: inactive; VLA-4 inh: inactive; Efflux pump mplx: 19; AHR act: inactive; Yeast cmpd fluor: inactive; Mdr1 pump inh: inactive; Cdr2 pump inh: inactive; CaCdr1 efflux inh: inactive

What do the screens show for `CCN(CC)c1ccc(/C=C2\C(=O)NC(=O)N(Cc3ccco3)C2=O)cc1`?
SUMO Mot1 rescue: inactive; Bfl-1 A1 inh: inactive; VLA-4 inh: inactive; Efflux pump mplx: 0.5; AHR act: inactive; Yeast cmpd fluor: inactive; Mdr1 pump inh: inactive; Cdr2 pump inh: inactive; CaCdr1 efflux inh: inactive

How did C[C@]12CCC3C(CCC4=CC(O)CC[C@@]43/C=N/O)C1(O)CCC2C1=CC(=O)OC1 (stereo partly drawn) do in these assays?
ALR inh: inactive; SUMO Mot1 rescue: inactive; Bfl-1 A1 inh: inactive; VLA-4 inh: inactive; Efflux pump mplx: 20; AHR act: inactive; Yeast cmpd fluor: inactive; Mdr1 pump inh: inactive; Cdr2 pump inh: inactive; CaCdr1 efflux inh: inactive

What do the screens show for `O=C(CCN1CCCCC1)Nc1ccc(Br)cc1C(=O)c1ccccc1`?
ALR inh: inactive; SUMO Mot1 rescue: inactive; Bfl-1 A1 inh: inactive; VLA-4 inh: inactive; Efflux pump mplx: 1.4; AHR act: inactive; Yeast cmpd fluor: inactive; Mdr1 pump inh: inactive; Cdr2 pump inh: inactive; CaCdr1 efflux inh: inactive

What do the screens show for `COC(=O)C1=C(c2cccc(C#N)c2)C[C@@H]2CC[C@H]1N2C(=O)NCC1CC1`?
ALR inh: inactive; SUMO Mot1 rescue: inactive; Bfl-1 A1 inh: inactive; VLA-4 inh: inactive; Efflux pump mplx: 2.5; AHR act: inactive; Yeast cmpd fluor: inactive; Mdr1 pump inh: inactive; Cdr2 pump inh: inactive; CaCdr1 efflux inh: inactive

Results for Cc1cccc(C2=NCC(=O)N(CC(=O)NCc3ccco3)c3sc4c(c32)CCCC4)c1 ?
ALR inh: inactive; SUMO Mot1 rescue: inactive; Bfl-1 A1 inh: inactive; VLA-4 inh: inactive; Efflux pump mplx: inactive; AHR act: inactive

How did Cc1c2ccncc2c(C)c2c1[nH]c1ccccc12 do in these assays?
ALR inh: inactive; SUMO Mot1 rescue: inactive; Bfl-1 A1 inh: inactive; VLA-4 inh: inactive; Efflux pump mplx: 5.6; AHR act: 67; Yeast cmpd fluor: inactive; Mdr1 pump inh: inactive; Cdr2 pump inh: inactive; CaCdr1 efflux inh: inactive

How did COC1=CC(=O)[C@]2(C=C1OC)OC[C@@H]1Oc3c(ccc4c3C=CC(C)(C)O4)C(=O)[C@@H]12 do in these assays?
ALR inh: inactive; SUMO Mot1 rescue: inactive; Bfl-1 A1 inh: inactive; VLA-4 inh: inactive; Efflux pump mplx: inactive; AHR act: inactive

From PubChem
